Laboratory results as given in article PMC4552634, “A New Set of Chemical Starting Points with Plasmodium falciparum Transmission-Blocking Potential for Antimalarial Drug Discovery” (PLoS ONE, 2015).
The whole screen tested about 13,000 compounds, of which about 3,200 (25%) showed an effect of 50% or more. The list shows a part of the results.

System: P. falciparum stage V gametocytes
Design: BacTiter-Glo ATP luminescence viability of purified stage V gametocytes in 384-well plates, per cent inhibition versus DMSO
Details: 48 h, 5 µM; inhibitor

Row | Structure (SMILES) | % Inhibition [%]
1 | Cc1ccccc1C(=O)NC(NC(=S)Nc1ccc([N+](=O)[O-])cc1)C(Cl)(Cl)Cl (stereo not shown) [TCMDC-124151] | -7.269
2 | NC(=O)c1cccc(C(=O)Nc2cccc(-c3cccc(-c4nc5ccc(C(F)(F)F)cc5[nH]4)c3)c2)c1 [TCMDC-132199] | -28.51
3 | CC(C)(C)CCOC(=O)N1CCc2c(cc(O)c(O)c2Cl)C(c2ccc(O)cc2)C1 (stereo not shown) [TCMDC-141981] | -77.14
4 | O=[N+]([O-])c1ccc(NC(=NCCOc2ccccc2)Nc2ccccc2Br)c(O)c1 [TCMDC-139982] | 18.66
5 | FC(F)(F)c1cccc(CNCC2CCN(Cc3ccc4c(c3)OCO4)CC2)c1 [TCMDC-141673] | 2.788
6 | Fc1ccc(-c2nc(NCc3cccc(C(F)(F)F)c3)nn2-c2cccc(C(F)(F)F)c2)cc1C(F)(F)F [TCMDC-133542] | -57.69
7 | COc1cccc(-c2cc3c(NCc4ccncc4)nccc3s2)c1 [TCMDC-135200] | -6.172
8 | Fc1ccc(-c2cncc(Nc3ccncc3)n2)cc1 [TCMDC-134499] | 21.35
9 | O=C(/C=C/c1ccc(Cl)c(Cl)c1)N1CCC(CCN2CCC(c3c[nH]c4ccccc34)CC2)CC1 [TCMDC-139620] | 8.374
10 | O=C(Nc1ccc(N2CCNCC2)nc1)c1oc(-c2ccccc2)nc1C(F)(F)F [TCMDC-135131] | 3.26
11 | Cc1cccc(Nc2nccc(Nc3cccc(C(=O)NCCN4CCOCC4)c3)n2)c1 [TCMDC-124774] | -4.453
12 | Brc1ccc(Nc2nc(NCC3CCCO3)c3ccccc3n2)cc1 (stereo not drawn) [TCMDC-124563] | 15.52
13 | CCCc1cc(Cc2cnc(N)nc2N)ccc1OCCCCCC(=O)O [TCMDC-137231] | -22.54
14 | N#Cc1ccc(-c2cnc3ccc(NCc4ccc(S(N)(=O)=O)cc4)nn23)cc1 [TCMDC-124515] | 21.95
15 | CCCNCc1ccc(-c2ccc(CN(C(=O)c3nn(-c4ccccc4)nc3C)C(C)CN(C)C)cc2)nc1 (stereo not drawn) [TCMDC-141551] | 64.23
16 | Cc1csc(-c2nonc2NC(=O)COc2ccccc2C(C)C)n1 [TCMDC-125014] | -9.384
17 | O=C(Nc1cccc(CN2CCCN(Cc3cccc(O)c3)CC2)c1)c1ccc(Cl)c(Cl)c1 [TCMDC-141831] | -42.16
18 | COc1ccc(CCNCCCCCCNCCc2ccc(Cl)c3ccccc23)cc1OC [TCMDC-131270] | 116.7
19 | CCOC(=O)N1CCC(NC(=O)c2ccc(C(C)(C)C)cc2OC)CC1 [TCMDC-139314] | 15.99
20 | Cc1cc(OC(C)C(=O)N2CCc3ccccc32)ccc1Cl (stereo not shown) [TCMDC-123696] | 25.65
21 | O=C(NC1CCC1)C1CCN(C(c2ccc(Cl)cc2)c2ccc(Cl)cc2)CC1 [TCMDC-135520] | 57.43
22 | CCCCOP(=O)(COc1ccc(CCN(CC(O)COc2cccc3[nH]c4ccccc4c23)CC(O)COc2cccc3[nH]c4ccccc4c23)cc1)C1CCCCC1 (stereo not shown) [TCMDC-139016] | 44.85
23 | COc1ccc(-c2cc(Nc3nc(-c4cccc(Cl)c4)nc4ccccc34)ccn2)cc1 [TCMDC-138867] | -54.58

Row | Structure (SMILES) | % Inhibition [%]
24 | Nc1ncc(OC2CCCCC2)c(N)n1 [TCMDC-137916] | 86.08
25 | CC(CNCc1cn(Cc2cc(Br)cc(Br)c2)c2ccccc12)CNc1cc(=O)c2ccccc2[nH]1 (stereo not shown) [TCMDC-140681] | 91.88
26 | COc1ccc2c(=O)c(Br)c(C)[nH]c2c1 [TCMDC-137426] | 72.62
27 | COc1ccc2ncc(Cl)c([C@H](O)CN3CCC(NCc4cc5c(cn4)OCCO5)CC3)c2c1 [TCMDC-135469] | 53.55
28 | CC(C)NCc1ccc(-c2cccc(-c3nc4ccc(F)cc4[nH]3)c2)cc1 [TCMDC-132737] | 4.072
29 | COc1cccc(-c2cccc(-c3ccc(NC(=O)c4ccc([N+](=O)[O-])o4)cc3)n2)c1 [TCMDC-124806] | 99.55
30 | CCNc1cc(C(=O)N[C@@H](Cc2ccccc2)[C@H](O)CNC2CCSCC2)cc(N2CCCC2=O)c1 [TCMDC-134686] | 19.67
31 | Nc1ncc(-c2ccc(F)c(Cl)c2)c(N)n1 [TCMDC-137296] | -16.29
32 | Cn1nc(-c2cccc(CNC3CCc4ccccc43)c2)c2cnc(NC3CCCC3)nc21 (stereo not drawn) [TCMDC-135030] | -10.51
33 | Nc1ncc(-c2cccc(F)c2)cc1-c1nc2ccc(F)cc2[nH]1 [TCMDC-133132] | -10.73
34 | COc1ccc(OC)c(CNCC(O)c2cc(C(F)(F)F)cc(C(F)(F)F)c2)c1 (stereo not shown) [TCMDC-140306] | 38.32
35 | Cc1cc(OCCN2CCCCC2)ccc1NC(=O)c1cccc2c(=O)n(Cc3ccc(Cl)cc3)cnc12 [TCMDC-136727] | 103.4
36 | Cc1cc(NCCC(=O)NCc2cccc(F)c2)nc(Nc2ccccc2)n1 [TCMDC-134730] | 9.488
37 | COc1ccc2nccc(N3CCC(SCCNCc4cc5c(cn4)OCCO5)C3)c2n1 (stereo not shown) [TCMDC-134286] | 24.01
38 | COc1ccc(N2CCN(CCCCNC(=O)c3ccc(NC(=O)c4ccc(Cl)cc4)cc3)CC2)c(OC)c1 [TCMDC-138121] | -18.96
39 | Cc1nc2c(c(O)c1Cl)-c1ccc(Oc3cccc(C(F)(F)F)c3)cc1C2=O [TCMDC-136021] | 8.301
40 | CCN(CCCN1CCCCC1)c1cc(C)nc(Nc2ccc(C(F)(F)F)cc2)n1 [TCMDC-132435] | 28.95
41 | Clc1ccc(OCCC2CCN(CCCCCCN3CCCCC3)CC2)cc1Cl [TCMDC-138982] | 100.1
42 | O=C(NC1CCCCC1)N(Cc1cccc(-c2ccc(CNC3CCCC3)cc2)c1)C1CCN(Cc2ccccc2)CC1 [TCMDC-140631] | 106.7
43 | CC(C)(NCc1ncc[nH]1)c1nc(-c2ccc(Cl)c(O)c2)c(-c2ccncc2)[nH]1 [TCMDC-140686] | -7.541
44 | C=CCOC(=O)N1CCC(CNCc2cccc(-c3ccc(-c4nc5cccc(C)c5[nH]4)cc3)c2)C1.O=C(O)C(F)(F)F (stereo not drawn) [TCMDC-133040] | 4.148
45 | CCCCCC(NCCCC)c1ccc(OCCOc2ccc(C(CCCCC)NCCCC)cc2)cc1 (stereo not shown) [TCMDC-137613] | 107.4
46 | CN(C)CC1CCCN1Cc1ccccc1-c1cnn(C)c(=O)c1Oc1cccc(C#N)c1 (stereo not drawn) [TCMDC-135097] | -59.69
